Source: PubChem (National Center for Advancing Translational Sciences (NCATS))
GPT2 inh: Primary qHTS assay for inhibitors of Glutamate pyruvate transaminase 2 (GPT2); Alanine aminotransferase 2 (Homo sapiens), Q8TD30; 100,000 compounds, 0.25% hits; Potency, µM (doses to about 57.7 µM), for inactives: at the top dose activity change, negative = inhibition, most hits filed as inhibitors; Recombinant GPT2, coupled pyruvate oxidase/HRP Amplex Red fluorescence; note: % is set by controls: 0 for no effect and ±100 for the full control effect; nearly all actives have a fitted effect of over 60% in size
Target sequence (Q8TD30 whole entry, looked up): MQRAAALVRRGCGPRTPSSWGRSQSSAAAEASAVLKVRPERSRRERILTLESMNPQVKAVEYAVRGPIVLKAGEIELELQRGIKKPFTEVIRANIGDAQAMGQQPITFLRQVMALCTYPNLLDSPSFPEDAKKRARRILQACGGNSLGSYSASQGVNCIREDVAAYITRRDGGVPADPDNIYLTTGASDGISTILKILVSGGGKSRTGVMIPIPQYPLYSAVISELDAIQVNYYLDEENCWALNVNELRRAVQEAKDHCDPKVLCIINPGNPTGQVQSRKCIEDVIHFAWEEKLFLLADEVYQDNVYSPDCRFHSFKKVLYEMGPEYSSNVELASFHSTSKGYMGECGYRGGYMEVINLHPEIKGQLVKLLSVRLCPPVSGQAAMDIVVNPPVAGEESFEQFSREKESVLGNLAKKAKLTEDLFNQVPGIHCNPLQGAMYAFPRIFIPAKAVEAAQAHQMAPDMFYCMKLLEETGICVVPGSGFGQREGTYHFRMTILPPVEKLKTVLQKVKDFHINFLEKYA
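Recombinant GPT2 (10ng/uL) with 250uM a-KG and 2mM L-alanine, 30 min at room temperature, in HEPES pH 7.5 buffer. Pyruvate detected by pyruvate oxidase/HRP/Amplex Red fluorescence after 30 min in the dark; AOA (50uM) as positive control.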
Luciferase inh: Firefly luciferase inhibition profiling of diverse chemical library using quantitative high-throughput screening. Luciferin 4-monooxygenase (Photinus pyralis), P08659. purified P. pyralis luciferase, luminescence, biochemical. Potency, µM (series often up to 115 µM), most hits filed as inhibitors. 76,000 compounds, 2.5% hits; note: % is set by controls: 0 for no effect and ±100 for the full control effect; nearly all actives have a fitted effect of over 65% in size
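Biochemical qHTS: compound (6-point titration) added to 10uM D-luciferin plus 10uM ATP in Tris acetate pH 7.5 buffer with Mg, Tween-20 and BSA, then purified enzyme at 10nM; light output imaged.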
HEK cytotox: Cytotoxic Profiling in HEK 293 Cell Line of Diverse Libraries Using Quantitative High-Throughput Screening. 94,000 compounds, 6.6% hits. HEK 293 viability, ATP luminescence (CellTiter-Glo), 48-72 h. AID 1345083, 2018. Potency, µM (series often up to 115 µM), without a hit: at the highest dose activity change, negative = cytotoxicity, actives largely listed as inhibitors; note: % is set by controls: 0 for no effect and ±100 for the full control effect; nearly all actives have a fitted effect of over 60% in size
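250 HEK 293 cells/well; compound by pintool; incubated 48 or 72 hr at 37 degree Celsius; CellTiter-Glo added, 10 min RT, luminescence imaged.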
3T3 cytotox: Cytotoxic Profiling in NIH 3T3 Cell Line of Diverse Libraries Using Quantitative High-Throughput Screening | NIH 3T3 viability, CellTiter-Glo ATP luminescence, 48-72 h | Potency, µM (titrated, usually from 96.7 µM), for inactives: at the highest dose activity change, negative = cytotoxicity, actives largely listed as inhibitors | AID 1345082, 2018 | 94,000 compounds, 4.3% hits; note: % is set by controls: 0 for no effect and ±100 for the full control effect; nearly all actives have a fitted effect of over 55% in size
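Mouse fibroblast NIH 3T3 cells, 400 per well, received compound via pintool and were incubated for 48 or 72 hr prior to CellTiter-Glo ATP luminescence measurement.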
hNpr1 antagonist: Natriuretic polypeptide receptor (hNpr1) antagonism - Primary qHTS; HEK293 hNpr1 GloSensor cGMP, ANP-stimulated luminescence; Potency, µM (series often up to 46.3 µM), without a hit: at the highest dose activity change, negative = inhibition, hits mostly inhibitors; 76,000 compounds, 1.6% hits; AID 1347048, 2019; calls by dose curve; note: % is set by controls: 0 for no effect and ±100 for the full control effect; nearly all actives have a fitted effect of over 60% in size
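Compound pre-incubated 30 min at room temperature on GloSensor-loaded HEK293 cells stably carrying hNpr1 and the pGS-40F cGMP biosensor. Stimulation uses hNppA at 0.1 nM final; luminescence is taken at baseline and 20 min post-agonist.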
NPR1 antag cnf: Natriuretic polypeptide receptor (hNpr1) antagonism - Confirmation; HEK293 hNpr1 cGMP GloSensor luminescence, ANP-stimulated; shares compounds with hNpr1 antagonist; AID 1347044, 2019; 1,400 compounds, 76% hits; Potency, µM (top dose mostly 57.6 µM), for inactives: at the top dose activity change, negative = inhibition, actives largely listed as inhibitors; calls by dose curve; note: nearly all actives have a fitted effect of over 70% in size
NPR2 antag: Natriuretic polypeptide receptor (hNpr2) antagonism - Subtype selectivity assay. 1,400 compounds, 67% hits. HEK293 hNpr2 GloSensor cGMP luminescence, CNP-stimulated. Potency, µM (titrated, usually from 57.6 µM), without a hit: at the top dose activity change, negative = inhibition, most hits filed as inhibitors. shares compounds with hNpr1 antagonist; calls by dose curve; note: nearly all actives have a fitted effect of over 70% in size
FLuc inh counter: Natriuretic polypeptide receptor (hNpr1) antagonism - Confirmation firefly luciferase (FLuc) inhibition counterscreen. shares compounds with hNpr1 antagonist. purified FLuc enzyme, luminescence, Km substrate. Potency, µM (doses to about 57.6 µM), for inactives: at the highest dose activity change, negative = inhibition, usual class: inhibitors. 1,400 compounds, 0.7% hits; note: 0% is about no effect
GloSensor ctrl: Natriuretic polypeptide receptor (hNpr1) antagonism - Counterscreen GloSensor control cell line; AID 1347051, 2019; Potency, µM (top dose mostly 57.6 µM), for inactives: top-dose activity change, negative = inhibition, hits mostly inhibitors; 1,400 compounds, 69% hits; HEK293 GloSensor cGMP, SNP-stimulated, luminescence; shares compounds with hNpr1 antagonist; calls by dose curve; note: % is set by controls: 0 for no effect and ±100 for the full control effect; nearly all actives have a fitted effect of over 70% in size
* = called active by the depositor; i = inactive; ? = inconclusive; . = no result shown; [ ] = remark or other dose. Shown are actives, neighbours in structure and some others; about 10% of the full set was active somewhere. Unless noted, calls come from the whole dose curve; as a rule, active = well fitted curve in the direction sought with a large enough effect; inconclusive = small, poorly fitted or top-dose-only effect, or another doubt; inactive = no such curve, though single readings can be large; an effect the other way counts as inactive or inconclusive. Potency is the fitted concentration of half-maximal effect.

SMILES	GPT2 inh	Luciferase inh	HEK cytotox	3T3 cytotox	hNpr1 antagonist	NPR1 antag cnf	NPR2 antag	FLuc inh counter	GloSensor ctrl
O=C(NC1CCN(Cc2ccccc2)CC1)c1cc2n(n1)CC(c1ccc(Cl)cc1)OC2 (stereo not drawn)	-7%	i	?	?	10µM*	19µM*	17µM*	4%	12µM*
O=C(C1CCCN(Cc2cccc(-c3cccs3)c2)C1)N1CCOCC1 (stereo not drawn)	i	.	?	-24%	.	.	.	.	.
COCc1cc(N2CCC(c3cccc(OC)c3OC)C2)ncn1 (stereo not drawn)	i[11.5 µM]	i	?	?	3.2µM*	3.1µM*	4.8µM*	-2%	3.1µM*
OC1CC(c2cc(NCCOCc3ccc(Cl)cc3)ncn2)C1 (stereo not drawn)	-1%	i	?	?	11µM*	22µM*	?	-3%	22µM*
O=C(O)CCC(=O)N1Cc2ccccc2CC2(CCCCN2CC2CCOCC2)C1 (stereo not drawn)	i	.	-4%	-2%	.	.	.	.	.
Cc1cc(=O)n(CC(=O)Nc2ccc(Cl)cc2F)c(N(C)Cc2ccccc2)n1	-12%	i	?	-33%	13µM*	24µM*	?	3%	?
NC(=O)c1noc(CN2CCOc3c(O)cc(-c4csc5ccccc45)cc3C2)n1	-2%	i	?	?	-15%	.	.	.	.
COc1ccc(Cl)cc1-c1ncc2c(n1)OCCN(Cc1ccc(F)cc1F)C2=O	-6%[88.5 µM]	i	?	?	-1%[70.6 µM]	.	.	.	.
Cc1cccc(N2Cc3c(ncnc3N3CCC(N4CCCCC4)CC3)N(C)CC2=O)c1	-1%	.	-1%	-29%	.	.	.	.	.
CCN(CC1CCCO1)C(=O)c1ccc2nc(-c3ccc(F)cc3)cn2c1 (stereo not drawn)	i	?	?	-28%	2%	.	.	.	.
Cc1cc(=O)n(CC(=O)Nc2ccccc2C)c(N2CCc3ccccc3C2)n1	i	i	?	?	?	?	-22%	2%	-27%
O=C(Nc1ccc(Cl)cc1)c1nc2c(o1)CCN(Cc1cc(F)ccc1F)CC2	i	i	?	?	13µM*	16µM*	13µM*	0%[86.2 µM]	9.9µM*
CCO[C@H]1CN(Cc2ccccc2OCC(=O)N2CCC(C)CC2)C[C@@H]1O	i	i	-24%	-9%	1%	.	.	.	.
